Records with an inconclusive call do not appear. Values without a mark were called inactive. The source made the active and inactive calls. Calls come from the whole dose curve; as a rule, active = well fitted cell-killing curve with a large enough effect in the repeat runs; inconclusive = weak or mixed curves, or effect the other way; inactive = no such curve, though single readings can be large or run the other way.
Assay: qHTS assay to identify small molecule antagonists of the retinoid-related orphan receptor gamma (ROR-gamma) signaling pathway - cell viability counter screen (AID 1159520); note: nearly all actives have a fitted effect of over 50% in size
Details: Tet-on RORgamma CHO cells viability, ATP luminescence, 16 h; series mostly up to 92.4 µM; activity, negative = cytotoxicity: at the top concentration
Text: U.S. Tox21 Program National Center for Advancing Translational Sciences [NCATS] NIH Chemical Genomics Center [NCGC] U.S. Environmental Protection Agency [EPA] National Institutes of Environmental Health Sciences [NIEHS] National Toxicology Program [NTP] U.S. Food and Drug Administration [FDA] Tox21 Assay Overview: Nuclear steroid hormone receptors are involved in many biological processes including inflammatory responses, cell proliferation, and apoptosis. Environmental factors or compounds disrupting these nuclear receptor pathways and gene expression may promote susceptibility to immunotoxicants and autoimmune diseases. One important group of these expression factors are the retinoid-related orphan receptors. To assess compounds that may interfere with the retinoid-related orphan receptor gamma (ROR-gamma) transcription factor, a cell-based luciferase assay was used. The CHO cell-based assay utilizes a TET-inducible ROR expression factor and ROR response element-LUC reporter gene. Reporter gene activity was induced using Doxycycline Hyclate and measured after 16 hr incubation. Tet-on ROR gamma CHO cells were used to screen against the Tox21 10K compound library for cytotoxicity by measuring the viability of the cells based on the quantitation of the ATP.
Tox21 Assay Protocol Summary: Tet-on ROR gamma CHO cells were dispensed at 1,000 cells in 4 uL of culture medium per well into white wall/solid bottom 1536-well plates using a Multidrop Combi (Thermo Scientific, Waltham, MA) dispenser. Following incubation at 37 C and 5% CO2 for 4 hr, 23 nL of compounds dissolved in DMSO, positive controls or DMSO only were transferred by a Pintool station (Kalypsys, San Diego, CA) and after 2 hr incubation at 37 C, one ul of 1 uM (final concentration) of Doxycycline Hyclate was added to all the wells by using a Flying Reagent Dispenser (FRD) (Aurora Discovery, San Diego, CA). After 16 hr incubation at 37 C and 5% CO2, 5 uL of CellTiter-Glo reagent (Promega Corporation, Madison, WI) was added to each assay plate using FRD. After 30 min incubation at room temperature, luminescence was quantified on a ViewLux plate reader (Perkin Elmer, Waltham, MA).
% is set by controls: 0 for no effect and ±100 for the full control effect.

Compound	activity, negative = cytotoxicity	Potency
CCOC(=O)CCl	1.18%	–
CCc1cc(OC)c(C[C@H](C)N)cc1OC	-4.08%	–
O=C(Cl)/C=C/C(=O)Cl	2.05%	–
CCOc1cc(OP(=S)(OC)OC)nc(CC)n1	6.96%	–
CCC1(c2ccccc2)CCC(=O)NC1=O (stereo not given)	2.88% [at 42.5 µM]	–
CC1N=C(N)OC1c1ccccc1 (stereo not given)	-1.87%	–
CN(C)CCN(C)C	1.69%	–
CN(CCO)CCO	1.73%	–
Cc1ccc(S(=O)(=O)N[C@@H](CCCCN)C(=O)CCl)cc1	2.26% [at 42.5 µM]	–
CCC1(c2ccccc2)C(=O)N(COC)C(=O)N(COC)C1=O	2.85% [at 42.5 µM]	–
CC(C)NCC(O)c1ccc([N+](=O)[O-])cc1 (stereo not given)	6.03% [at 42.5 µM]	–
CCC(C)C(C)(COC(N)=O)COC(N)=O (stereo not given)	7.75% [at 42.5 µM]	–
CCCCS(=O)(=O)Cl	3.78%	–
CCN(CC)CCOC(=O)C(O)(c1ccccc1)c1ccccc1	3.94% [at 42.5 µM]	–
C[C@H](N)C(=O)c1ccccc1	-5.69%	–
CN1C(=O)COc2c(C(=O)NC3CN4CCC3CC4)cc(Cl)cc21 (stereo not given)	3.64% [at 42.5 µM]	–
Cn1c(CCCC(=O)O)nc2cc(N(CCCl)CCCl)ccc21	5.81% [at 42.5 µM]	–
BrCC1CO1 (stereo not given)	-0.73%	–
O=C(NC(=O)c1c(F)cccc1F)Nc1cc(Cl)c(F)c(Cl)c1F	-5.47%	–
COc1ccc(C=O)cc1O	7.27%	–

Compound	activity, negative = cytotoxicity	Potency
CON(C)C(=O)Nc1ccc(Br)cc1	-0.123%	–
C=C(C)[C@H]1CN[C@H](C(=O)O)[C@H]1CC(=O)O	0.8% [at 42.5 µM]	–
O=C(CCl)NCO	4.56%	–
CC(Cc1ccccc1)NCCCCl (stereo not given)	4.56% [at 42.5 µM]	–
C=CC=O	-6.2%	–
NCC1(CC(=O)O)CCCCC1	6.23% [at 42.5 µM]	–
CC(=O)OCC1=C(C(=O)O)N2C(=O)[C@@H](N)[C@H]2SC1	5.7% [at 19 µM]	–
CON(C)C(=O)Nc1ccc(Br)c(Cl)c1	-12.9%	–
C=C1CC[C@@]2(O)[C@H]3Cc4ccc(O)c5c4[C@@]2(CCN3CC2CC2)[C@H]1O5	6.15% [at 42.5 µM]	–
COP(=O)(O)OC	5.65%	–
CC(C)C(C)(N)C#N (stereo not given)	3.01%	–
C/C(=N\NC(=O)Nc1cc(F)cc(F)c1)c1ncccc1C(=O)O	–	inactive
CCN[C@@H](C)Cc1cccc(C(F)(F)F)c1	1.98% [at 42.5 µM]	–
CCCN1CCC[C@@H]2Cc3nc(N)ncc3C[C@H]21	0.68% [at 42.5 µM]	–
OCC(Cl)CCl (stereo not given)	-3.76%	–
CCCCCCCCSC(=O)Oc1cc(Cl)nnc1-c1ccccc1	-1.48%	–
C#CC(C)(C)O	-8.32%	–
CS(=O)(=O)Cl	4.22%	–
CC(C)(C)NC[C@H](O)c1ccc(O)cc1Cl	0.778% [at 42.5 µM]	–
Oc1ccc2c3c1O[C@H]1[C@@H](O)C=C[C@H]4[C@@H](C2)NCC[C@@]341	1.2%	–

From PubChem BioAssay (Tox21)
